{"source": "the supplement of paper PMC10077471", "note": "Over roughly 1,900 compounds, “excess over highest single agent (ExcessHSA) synergy score, 6x6 matrix” has its median near -83; the lowest 2% begin near -370. Only a selection was taken, and the lowest values are over-represented in it overall."}
{"system": "NCI-H446", "experiment": "excess over highest single agent (ExcessHSA) synergy score, 6x6 matrix; higher = less synergy (more negative = stronger synergy)", "details": "72 h; CellTiter-Glo viability"}
{"smiles": "O=C1[C@H](Cc2ccc(O)cc2)N2C(=O)CCN(C(=O)NCc3ccccc3)[C@H]2CN1Cc1cccc2ccccc12", "note": "+ Cc1sc2c(c1C)C(c1ccc(Cl)cc1)=N[C@@H](CC(=O)OC(C)(C)C)c1nnc(C)n1-2 [NCGC00250412-19]", "excess over highest single agent": -294}
{"smiles": "CC(O)(C#Cc1ccc2c(c1)N(c1nc(N)ncc1Cl)CC2)c1nccs1", "note": "(centres undefined) + Cc1sc2c(c1C)C(c1ccc(Cl)cc1)=N[C@@H](CC(=O)OC(C)(C)C)c1nnc(C)n1-2 [NCGC00250412-19]", "excess over highest single agent": 54}
{"smiles": "CN(C)c1ccc2cc(C(=O)N[C@@H](CCCN=C(N)CCl)C(=O)NCc3ccccc3)ccc2c1", "note": "+ Cc1sc2c(c1C)C(c1ccc(Cl)cc1)=N[C@@H](CC(=O)OC(C)(C)C)c1nnc(C)n1-2 [NCGC00250412-19]", "excess over highest single agent": -202}
{"smiles": "O=C(NOC[C@H](O)CO)c1ccc(F)c(F)c1Nc1ccc(I)cc1F", "note": "+ Cc1sc2c(c1C)C(c1ccc(Cl)cc1)=N[C@@H](CC(=O)OC(C)(C)C)c1nnc(C)n1-2 [NCGC00250412-19]", "excess over highest single agent": -276}
{"smiles": "O=C(C=Cc1ccc(C=CC(=O)Nc2ccc(C3=NCCN3)cc2)cc1)Nc1ccc(C2=NCCN2)cc1", "note": "+ Cc1sc2c(c1C)C(c1ccc(Cl)cc1)=N[C@@H](CC(=O)OC(C)(C)C)c1nnc(C)n1-2 [NCGC00250412-19]", "excess over highest single agent": -46.7}
{"smiles": "CCCS(=O)(=O)Nc1ccc(F)c(C(=O)c2c[nH]c3ncc(-c4ccc(Cl)cc4)cc23)c1F", "note": "+ Cc1sc2c(c1C)C(c1ccc(Cl)cc1)=N[C@@H](CC(=O)OC(C)(C)C)c1nnc(C)n1-2 [NCGC00250412-19]", "excess over highest single agent": -108}
{"smiles": "Cn1c(=O)c(F)c(Nc2ccc(I)cc2F)c2c(=O)n(C[C@@H](O)CO)cnc21", "note": "+ Cc1sc2c(c1C)C(c1ccc(Cl)cc1)=N[C@@H](CC(=O)OC(C)(C)C)c1nnc(C)n1-2 [NCGC00250412-19]", "excess over highest single agent": -396}
{"smiles": "CCCCOc1c(C(=O)c2c(F)cc(C)cc2F)c[nH]c2nncc1-2", "note": "+ Cc1sc2c(c1C)C(c1ccc(Cl)cc1)=N[C@@H](CC(=O)OC(C)(C)C)c1nnc(C)n1-2 [NCGC00250412-19]", "excess over highest single agent": -375}
{"smiles": "CCN(CC)CCn1c(=O)c(Cc2ccc(OC)cc2)nc2ccccc21", "note": "+ Cc1sc2c(c1C)C(c1ccc(Cl)cc1)=N[C@@H](CC(=O)OC(C)(C)C)c1nnc(C)n1-2 [NCGC00250412-19]", "excess over highest single agent": -47.3}
{"smiles": "C[C@H](NCc1ccc2c(c1)nc(NC(=O)c1ccc(-c3cn[nH]c3)s1)n2CCc1ccccc1)C(C)(C)C", "note": "+ Cc1sc2c(c1C)C(c1ccc(Cl)cc1)=N[C@@H](CC(=O)OC(C)(C)C)c1nnc(C)n1-2 [NCGC00250412-19]", "excess over highest single agent": -305}
{"smiles": "CC1CCN(c2cc(N3CCN(C)CC3)ccc2NC(=O)c2cc(C#N)c[nH]2)CC1", "note": "+ Cc1sc2c(c1C)C(c1ccc(Cl)cc1)=N[C@@H](CC(=O)OC(C)(C)C)c1nnc(C)n1-2 [NCGC00250412-19]", "excess over highest single agent": 106}
{"smiles": "CNc1nc(Nc2ccc(C(=O)N3CCOCC3)cc2OC)ncc1Cl", "note": "+ Cc1sc2c(c1C)C(c1ccc(Cl)cc1)=N[C@@H](CC(=O)OC(C)(C)C)c1nnc(C)n1-2 [NCGC00250412-19]", "excess over highest single agent": 436}
{"smiles": "O=C1NC(=O)/C(=C/c2ccc3nccc(-c4ccncc4)c3c2)S1", "note": "+ Cc1sc2c(c1C)C(c1ccc(Cl)cc1)=N[C@@H](CC(=O)OC(C)(C)C)c1nnc(C)n1-2 [NCGC00250412-19]", "excess over highest single agent": -177}
{"smiles": "O=c1cc(N2CCOCC2)oc2c(-c3cccc4c3sc3ccccc34)cccc12", "note": "+ Cc1sc2c(c1C)C(c1ccc(Cl)cc1)=N[C@@H](CC(=O)OC(C)(C)C)c1nnc(C)n1-2 [NCGC00250412-19]", "excess over highest single agent": -318}
{"smiles": "CN(C)c1ccc(C2Nc3ccc4ccccc4c3C3=C2C(=O)CC(C)(C)C3)cc1Br", "note": "(centres undefined) + Cc1sc2c(c1C)C(c1ccc(Cl)cc1)=N[C@@H](CC(=O)OC(C)(C)C)c1nnc(C)n1-2 [NCGC00250412-19]", "excess over highest single agent": -30.1}
{"smiles": "CCOC(=O)/C=C/[C@H](C[C@@H]1CCNC1=O)NC(=O)[C@@H](CC(=O)[C@@H](NC(=O)c1cc(C)on1)C(C)C)Cc1ccc(F)cc1", "note": "+ Cc1sc2c(c1C)C(c1ccc(Cl)cc1)=N[C@@H](CC(=O)OC(C)(C)C)c1nnc(C)n1-2 [NCGC00250412-19]", "excess over highest single agent": -127}
{"smiles": "CCNC(=O)c1cc2c(-c3cc(OCCN4CCCC4)c(Cl)cc3Cl)nc(N)nc2s1", "note": "+ Cc1sc2c(c1C)C(c1ccc(Cl)cc1)=N[C@@H](CC(=O)OC(C)(C)C)c1nnc(C)n1-2 [NCGC00250412-19]", "excess over highest single agent": -89.1}
{"smiles": "Cc1ccc(S(=O)(=O)Nc2cc(Cl)ccc2C(=O)Nc2nc(-c3ccccc3)cs2)cc1", "note": "+ Cc1sc2c(c1C)C(c1ccc(Cl)cc1)=N[C@@H](CC(=O)OC(C)(C)C)c1nnc(C)n1-2 [NCGC00250412-19]", "excess over highest single agent": 214}
{"smiles": "NS(=O)(=O)c1ccc(Nc2nc(OCC3CCCCC3)c3[nH]cnc3n2)cc1", "note": "+ Cc1sc2c(c1C)C(c1ccc(Cl)cc1)=N[C@@H](CC(=O)OC(C)(C)C)c1nnc(C)n1-2 [NCGC00250412-19]", "excess over highest single agent": -148}
{"smiles": "Cn1c(=O)c2c(ncn2CC(O)CO)n(C)c1=O", "note": "(centres undefined) + Cc1sc2c(c1C)C(c1ccc(Cl)cc1)=N[C@@H](CC(=O)OC(C)(C)C)c1nnc(C)n1-2 [NCGC00250412-19]", "excess over highest single agent": -73.2}
{"smiles": "CC(C)C(=O)Nc1ncc(-c2cc(C(F)F)nn2-c2c(Cl)cccc2Cl)s1", "note": "+ Cc1sc2c(c1C)C(c1ccc(Cl)cc1)=N[C@@H](CC(=O)OC(C)(C)C)c1nnc(C)n1-2 [NCGC00250412-19]", "excess over highest single agent": -105}
{"smiles": "CC(NCc1ccc2c(c1)nc(NC(=O)c1ccc(-c3cn[nH]c3)s1)n2CC(C)(C)O)C(C)(C)C", "note": "(centres undefined) + Cc1sc2c(c1C)C(c1ccc(Cl)cc1)=N[C@@H](CC(=O)OC(C)(C)C)c1nnc(C)n1-2 [NCGC00250412-19]", "excess over highest single agent": -312}
{"smiles": "CN(C)CC(=O)N1CCC(c2ccc(NC(=O)c3ncc(C#N)[nH]3)c(C3=CCCCC3)c2)CC1", "note": "+ Cc1sc2c(c1C)C(c1ccc(Cl)cc1)=N[C@@H](CC(=O)OC(C)(C)C)c1nnc(C)n1-2 [NCGC00250412-19]", "excess over highest single agent": 53.2}
{"smiles": "O=c1cc(N2CCOCC2)oc2c(-c3ccccc3)cccc12", "note": "+ Cc1sc2c(c1C)C(c1ccc(Cl)cc1)=N[C@@H](CC(=O)OC(C)(C)C)c1nnc(C)n1-2 [NCGC00250412-19]", "excess over highest single agent": 83.7}
{"smiles": "O=c1[nH]c(=O)n([C@H]2C[C@H](O)[C@@H](CO)O2)cc1F", "note": "+ Cc1sc2c(c1C)C(c1ccc(Cl)cc1)=N[C@@H](CC(=O)OC(C)(C)C)c1nnc(C)n1-2 [NCGC00250412-19]", "excess over highest single agent": -390}
{"smiles": "COc1ccc(-c2nc(N3CCOCC3)c3sc(CN(C)c4ncc(C(=O)NO)cn4)cc3n2)cn1", "note": "+ Cc1sc2c(c1C)C(c1ccc(Cl)cc1)=N[C@@H](CC(=O)OC(C)(C)C)c1nnc(C)n1-2 [NCGC00250412-19]", "excess over highest single agent": -105}
{"smiles": "Oc1ccc(C2=Cc3ccc(O)cc3OC2)cc1", "note": "+ Cc1sc2c(c1C)C(c1ccc(Cl)cc1)=N[C@@H](CC(=O)OC(C)(C)C)c1nnc(C)n1-2 [NCGC00250412-19]", "excess over highest single agent": -209}
{"smiles": "COc1ccc(Nc2nccc(NCCO)n2)cc1", "note": "+ Cc1sc2c(c1C)C(c1ccc(Cl)cc1)=N[C@@H](CC(=O)OC(C)(C)C)c1nnc(C)n1-2 [NCGC00250412-19]", "excess over highest single agent": 81.9}
{"smiles": "CCCNC(=O)[C@H]1O[C@@H]1C(=O)N[C@H](C(=O)N1CCC[C@H]1C(=O)OC)[C@@H](C)CC", "note": "+ Cc1sc2c(c1C)C(c1ccc(Cl)cc1)=N[C@@H](CC(=O)OC(C)(C)C)c1nnc(C)n1-2 [NCGC00250412-19]", "excess over highest single agent": -117}
{"smiles": "c1ccc2c(Cc3c[nH]c4ccccc34)c[nH]c2c1", "note": "+ Cc1sc2c(c1C)C(c1ccc(Cl)cc1)=N[C@@H](CC(=O)OC(C)(C)C)c1nnc(C)n1-2 [NCGC00250412-19]", "excess over highest single agent": -83.3}
{"smiles": "COc1cc(NCc2ccc3nc(N)nc(N)c3c2C)cc(OC)c1OC", "note": "+ Cc1sc2c(c1C)C(c1ccc(Cl)cc1)=N[C@@H](CC(=O)OC(C)(C)C)c1nnc(C)n1-2 [NCGC00250412-19]", "excess over highest single agent": -213}
{"smiles": "C=C1C(=O)[C@]23[C@H](O)[C@H]1CC[C@H]2[C@@]12CO[C@]3(O)[C@@H](O)[C@@H]1C(C)(C)CC[C@@H]2O", "note": "+ Cc1sc2c(c1C)C(c1ccc(Cl)cc1)=N[C@@H](CC(=O)OC(C)(C)C)c1nnc(C)n1-2 [NCGC00250412-19]", "excess over highest single agent": -378}
{"smiles": "CCCS(=O)(=O)Nc1ccc(F)c(C(=O)c2c[nH]c3ncc(Cl)cc23)c1F", "note": "+ Cc1sc2c(c1C)C(c1ccc(Cl)cc1)=N[C@@H](CC(=O)OC(C)(C)C)c1nnc(C)n1-2 [NCGC00250412-19]", "excess over highest single agent": -97.1}
{"smiles": "CC(C)(O)Cn1c(NC(=O)c2ccc(-c3cn[nH]c3)s2)nc2cc(CN3CCOCC3)ccc21", "note": "+ Cc1sc2c(c1C)C(c1ccc(Cl)cc1)=N[C@@H](CC(=O)OC(C)(C)C)c1nnc(C)n1-2 [NCGC00250412-19]", "excess over highest single agent": -423}
{"smiles": "CCN1CCN(CC(=O)Nc2ccc(-c3cccc4c(=O)cc(N5CCOCC5)oc34)c3sc4ccccc4c23)CC1", "note": "+ Cc1sc2c(c1C)C(c1ccc(Cl)cc1)=N[C@@H](CC(=O)OC(C)(C)C)c1nnc(C)n1-2 [NCGC00250412-19]", "excess over highest single agent": -383}
{"smiles": "O=c1[nH]c(=O)n([C@H]2C[C@H](O)[C@@H](CO)O2)cc1I", "note": "+ Cc1sc2c(c1C)C(c1ccc(Cl)cc1)=N[C@@H](CC(=O)OC(C)(C)C)c1nnc(C)n1-2 [NCGC00250412-19]", "excess over highest single agent": -172}
{"smiles": "O=C(C[C@@H]1C/C=C/CCC(=O)O[C@H](c2ccccc2)CNC1=O)NCc1ccc(Cl)cc1", "note": "+ Cc1sc2c(c1C)C(c1ccc(Cl)cc1)=N[C@@H](CC(=O)OC(C)(C)C)c1nnc(C)n1-2 [NCGC00250412-19]", "excess over highest single agent": -98.1}
{"smiles": "CN(C)C[C@@H]1CCn2cc(c3ccccc32)C2=C(C(=O)NC2=O)c2cn(c3ccccc23)CCO1", "note": "+ Cc1sc2c(c1C)C(c1ccc(Cl)cc1)=N[C@@H](CC(=O)OC(C)(C)C)c1nnc(C)n1-2 [NCGC00250412-19]", "excess over highest single agent": -125}
{"smiles": "Cc1cn([C@@H]2C[C@@H](O)[C@H](CO)O2)c(=O)[nH]c1=O", "note": "+ Cc1sc2c(c1C)C(c1ccc(Cl)cc1)=N[C@@H](CC(=O)OC(C)(C)C)c1nnc(C)n1-2 [NCGC00250412-19]", "excess over highest single agent": 21.8}
